Measurements reported in PubChem BioAssay (EPA / NIEHS).
Records with an inconclusive call do not appear. The source made the active and inactive calls. The calls were made as follows, unless noted: active = hit-call score of the fitted dose curve at least 0.9, where 1 is the maximum; inactive = score below 0.9.

How the values were obtained:
[1] = CCTE_Harrill_HTTr_Viability_MCF7: CCTE's 6-hour Cell Viability Assessment for the High-Throughput Transcriptomics (HTTr) Platform, in MCF-7 cells cultured in DMEM + 10% fetal bovine serum, Harrill Lab (AID 2284010)
In short: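 Viability measured through PI dye exclusion by high-content imaging at 6 h post-dosing.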

[2] = CCTE_Harrill_HTTr_Apoptosis_MCF7: CCTE's 6-hour Apoptosis Assessment for the High-Throughput Transcriptomics (HTTr) Platform, in MCF-7 cells cultured in DMEM + 10% fetal bovine serum, Harrill Lab (AID 2284011)
In short: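 Cells are dosed with test chemicals at eight concentrations and imaged 6 hours later for caspase-3/7 activity using a green fluorogenic detection reagent. Activity is fitted in both directions against DMSO controls.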

[3] = CCTE_Harrill_HTTr_CellCount_MCF7: CCTE's Cell Proliferation Assessment for the High-Throughput Transcriptomics (HTTr) Platform, Harrill Lab (AID 2284012; active = hit-call score of the fitted dose curve at least 0.9, where 1 is the maximum;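 also: count of Hoechst-stained nuclei per well by high-content imaging in MCF-7 cells; cells exposed to compound for six hours; intended direction is loss of nuclei count meaning fewer cells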)
In short: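 Nuclei counting (Hoechst, high content imaging) in MCF-7 after a 6 h treatment at eight concentrations. Activity fitted bidirectionally, DMSO as negative control.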

[4] = CCTE_Shafer_MEA_acute_burst_duration_mean: CCTE's Neural Acute Assay for Mean Burst Duration, Shafer Lab (AID 2284014);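 also: hits are decreases in mean burst duration relative to DMSO controls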
In short: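 Read-out is the per-well percent change in mean burst duration (first to last spike within a single-electrode burst) between 40-min recordings before and after compound. Cultures were primary rat cortical neurons on MEAs, dosed at 0.03-40 uM on DIV 13 or 15.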

[5] = CCTE_Shafer_MEA_acute_per_burst_spike_number_mean: CCTE's Neural Acute Assay for Average Number of Spikes Per Burst, Shafer Lab (AID 2284015);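 also: hits are decreases in mean spikes per burst versus baseline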
In short: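 Read-out: percent change in mean spikes per burst, each well's post-exposure 40-min recording versus its own 40-min baseline. Rat cortical cultures, DIV 13 or 15, compounds 0.03-40 uM; DMSO is negative control, loss-of-signal fitting.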

[6] = CCTE_Shafer_MEA_acute_burst_percentage_mean: CCTE's Neural Acute Assay for Percentage of Spikes in a Burst, Shafer Lab (AID 2284017);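 as to AC50: curve fitted for loss of signal so potency reflects decreased burst percentage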
In short: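 Rat cortical cultures, DIV 13/15, 37 C. Spikes detected at 8x rms noise (300-5000 Hz band-pass). Burst spikes/total spikes averaged across electrodes per well; % change post- vs pre-treatment (40 min each), loss-of-signal fit vs DMSO.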

[7] = CCTE_Shafer_MEA_acute_burst_percentage_std: CCTE's Neural Acute Assay for Standard Deviation of Burst Percentage, Shafer Lab (AID 2284018);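 also: fitted in the negative direction so actives lower burst percentage SD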
In short: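 Value is percent change from baseline in the across-electrode SD of spikes-in-bursts percentage, wells with >/= 10 active electrodes. Acute 40-min exposure to 0.03-40 uM on DIV 13 or 15 rat cortical cultures, recorded at 37 C after 40-min baseline.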

[8] = CCTE_Shafer_MEA_acute_per_network_burst_spike_number_mean: CCTE's Neural Acute Assay for Average Number of Spikes in a Network Burst, Shafer Lab (AID 2284019);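 as to AC50: curve fitted for loss of signal so actives reduce spikes per network burst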
In short: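 Read-out is mean spike count per network burst, taken as percent change between a 40-min pre-exposure and a 40-min post-exposure recording per well. Rat primary cortical neurons on MEAs at 37 C, DIV 13 or 15; compounds at 0.03-40 uM.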

[9] = CCTE_Shafer_MEA_acute_per_network_burst_spike_number_std: CCTE's Neural Acute Assay for Standard Deviation of Number of Spikes in a Network Burst, Shafer Lab (AID 2284020);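 also: fitted for decrease in spike-number SD versus DMSO so actives lower it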
In short: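 Spontaneous network activity of primary rat cortical neurons is recorded extracellularly before and after a 40-min compound exposure (0.03-40 uM) at 37 C. The endpoint is the well's percent change in burst spike-number SD.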

[10] = CCTE_Shafer_MEA_acute_per_network_burst_electrodes_number_mean: CCTE's Neural Acute Assay for Mean Number of Electrodes in a Network Burst, Shafer Lab (AID 2284021);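 also: curves fitted for decreases only so hits reduce electrodes per burst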
In short: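 Cultures of rat cortex neurons were exposed on DIV 13 or 15 to compounds at 0.03-40 uM in at least three wells each. Activity over 40 min before and 40 min after exposure at 37 C gave the percent change in electrodes per network burst.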

Measured: AC50

O=C(O)Cc1cc(I)c(Oc2ccc(O)c(I)c2)c(I)c1
inactive: [1] | [2] | [3]

CCCCOC(=O)c1ccc(O)cc1
active: [6] 31.1 µM
inactive: all other assays above

Clc1cc(Cl)c2c(c1)N=C1CCCCCN1C2
inactive: [1] | [2] | [3]

CC/C(=C(/CC)c1ccc(O)cc1)c1ccc(O)cc1
active: [5] 6.76 µM | [6] 10.6 µM | [7] 35.4 µM | [8] 5.3 µM | [10] 20 µM
inactive: [1] | [2] | [4] | [9]

CN1C(=O)N(c2ccccc2Br)Cc2cnc(Nc3ccc4c(c3)OCC(CO)O4)nc21 (stereo unspecified)
inactive: [1] | [2] | [3]

c1ccc2n[nH]nc2c1
not listed: [1] | [2] | [3]
inactive: all other assays above

C[C@]12CC[C@@H]3c4ccc(O)cc4CC[C@H]3[C@@H]1CC[C@H]2O
inactive: all assays above

CC[C@@H]1C[C@H](N(Cc2cc(C(F)(F)F)cc(C(F)(F)F)c2)C(C)=O)c2cc(C(F)(F)F)ccc2N1C(=O)OC(C)C
active: [4] 4.21 µM
not listed: [3]
inactive: all other assays above

CN(C[C@@H](CC[N+]12CCC(C3CCCCC3)(CC1)CC2)c1ccc(Cl)c(Cl)c1)C(=O)c1cc(C(F)(F)F)cc(C(F)(F)F)c1
inactive: [3] | [8]
active: [1] 78.6 µM | [2] 42.5 µM | [4] 1.19 µM | [5] 1.14 µM | [6] 8.36 µM | [7] 2.53 µM | [9] 8.89 µM | [10] 5 µM

Cc1cc2c(cc1C(F)(F)F)N(C(=O)Nc1ccc(Oc3cccnc3C)nc1)CC2
not listed: [3]
inactive: all other assays above

Cc1cn([C@H]2C[C@H](N=[N+]=[N-])[C@@H](CO)O2)c(=O)[nH]c1=O
inactive: all assays above

NC(=O)c1nc(-c2cccc(-c3cc(F)ccc3OCC(F)(F)C(F)(F)F)c2)n[nH]1
active: [5] 4.11 µM | [6] 7.48 µM | [7] 2.16 µM | [8] 0.16 µM | [9] 37.4 µM
inactive: [1] | [2] | [3] | [4] | [10]

Cc1c2ccccc2c(C)c2c1ccc1ccccc12
active: [6] 29.7 µM | [7] 35.2 µM
inactive: all other assays above

Clc1ccccc1C(c1ccccc1)(c1ccccc1)n1ccnc1
active: [5] 5.84 µM | [6] 7.02 µM | [7] 9.25 µM | [9] 6.71 µM | [10] 2.24 µM
inactive: [1] | [2] | [4] | [8]

CC(C)(C)c1cc(/C=C2\SC(N)=NC2=O)cc(C(C)(C)C)c1O
inactive: all assays above

CC(O)CC(C)(C)O (stereo unspecified)
inactive: all assays above

CN1C(=O)CC[C@H]1c1cccnc1
not listed: [3]
inactive: all other assays above

CC(=O)N1CCN(c2ccc(OC[C@H]3CO[C@](Cn4ccnc4)(c4ccc(Cl)cc4Cl)O3)cc2)CC1
active: [6] 33 µM | [7] 32.9 µM
inactive: all other assays above

NCc1cccc(C2CCN(C(=O)c3ccc(C#Cc4ccccc4F)o3)CC2)c1
inactive: [3] | [4] | [7] | [8]
active: [1] 50 µM | [2] 61.4 µM | [5] 35.3 µM | [6] 30.8 µM | [9] 20 µM | [10] 20 µM
